Experimental data from PubChem BioAssay (NCI).
Compounds without any hit were thinned out: in the full panel of roughly 83,000, 20% have a hit.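 Assay: single dose, 48 h. Readout: percent growth (0 = no net growth; negative = cell death). Active: <10.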 Values without a mark were called inactive. Calls of active or inactive are those of the source.

Assays:
Experiment in all cases: NCI-60 one-dose screen, 48 h (100 = growth as untreated, 0 = no growth, -100 = all killed)
Conditions in all cases: 10 µM unless noted
NCI-H23 lung = test system: NCI-H23 lung
NCI-H226 lung = test system: NCI-H226 lung
HOP-62 NSCLC = test system: HOP-62 NSCLC
NCI-H460 lung = test system: NCI-H460 lung
HOP-92 NSCLC = test system: HOP-92 NSCLC
NCI-H522 lung = test system: NCI-H522 lung
A549/ATCC NSCLC = test system: A549/ATCC NSCLC
786-0 renal = test system: 786-0 renal
COLO 205 colon = test system: COLO 205 colon
DU-145 prostate = test system: DU-145 prostate
K-562 leukemia = test system: K-562 leukemia
MALME-3M melanoma = test system: MALME-3M melanoma
MDA-MB-231 breast = test system: MDA-MB-231 breast
RXF 393 renal = test system: RXF 393 renal
SF-268 CNS = test system: SF-268 CNS
SF-295 CNS = test system: SF-295 CNS
SF-539 CNS = test system: SF-539 CNS
UACC-257 melanoma = test system: UACC-257 melanoma
M14 melanoma = test system: M14 melanoma
NCI-H322M lung = test system: NCI-H322M lung

| SMILES | growth (NCI-H23 lung) | growth (NCI-H226 lung) | growth (HOP-62 NSCLC) | growth (NCI-H460 lung) | growth (HOP-92 NSCLC) | growth (NCI-H522 lung) | growth (A549/ATCC NSCLC) | growth (786-0 renal) | growth (COLO 205 colon) | growth (DU-145 prostate) | growth (K-562 leukemia) | growth (MALME-3M melanoma) | growth (MDA-MB-231 breast) | growth (RXF 393 renal) | growth (SF-268 CNS) | growth (SF-295 CNS) | growth (SF-539 CNS) | growth (UACC-257 melanoma) | growth (M14 melanoma) | growth (NCI-H322M lung) |
| --- | --- | --- | --- | --- | --- | --- | --- | --- | --- | --- | --- | --- | --- | --- | --- | --- | --- | --- | --- | --- |
| O=C(N/N=C/c1ccc(Cl)o1)c1[nH]c2ccc(Br)cc2c1-c1ccccc1 | -29.7% (active) | -42.1% (active) | -48.3% (active) | -70.8% (active) | 9.01% (active) | -59.8% (active) | -23.2% (active) | -57.7% (active) | -39.9% (active) | -49.1% (active) | 8.31% (active) | 2.82% (active) | -69.9% (active) | -62.6% (active) | 3.21% (active) | -19.3% (active) | -97.2% (active) | 17% | -3.48% (active) |  |
| COc1ccc(-c2nc3ccc(-c4nnc(SCc5ccccc5)o4)cc3[nH]2)cc1OC | 38.8% | -26.7% (active) | -29.8% (active) | -6.16% (active) | -3.75% (active) | 51.9% | 9.7% (active) | -33.5% (active) | 74.2% | 17.2% | 56.8% | 15.9% | -34.4% (active) | -34.1% (active) | 35.2% | 55.4% | -44.5% (active) | 78.4% | 40.7% |  |
| CN(C)c1nc(NCCNS(=O)(=O)c2ccc(C(=O)/C=C/c3ccccc3)cc2)nc(N2CCOCC2)n1 | 93.2% | 82.6% | 108% | 101% | 94.9% | 67.5% | 78.8% | 66.4% | 105% | 89.6% | -15.4% (active) | 99.2% | 7.26% (active) | 79% | 74.6% | 75.6% | 77.1% | 78.8% | 84.4% |  |
| COc1ccc(C(=O)/C=C/c2ccc3c(c2)OCCO3)cc1S(N)(=O)=O | 73% | 116% | 29.7% | 68.3% | 94.5% | 43.8% | 47.6% | 76.5% | 91.9% | 44.7% | 16.7% | 88.3% | 86.5% | 88.5% | 111% | 79.5% | 44.9% | 77.9% | 89.7% |  |
| COC(=O)c1c(C(=O)OC)c2c3ccccc3c3ccccc3n2c1C(=O)C(F)(F)F |  | 80% | 107% | 105% | 97.2% | 96.4% | 111% | 102% | 108% | 106% | 97.2% | 104% | 81.6% | 101% | 101% | 94.3% | 95.2% | 111% | 97% | 101% |
| N#CC1=C(c2ccco2)Nc2c(c(-c3ccccc3)nn2-c2ccccc2)C12C(=O)Nc1ccc(Cl)cc12 (stereo unspecified) | 45.6% | -9.04% (active) | -47.9% (active) |  | -0.851% (active) | 0.0636% (active) | -37.1% (active) | -14.5% (active) | 79.6% | 42.3% | 9.86% (active) | 22.3% | -4.25% (active) | 57.9% | 11% | 6.91% (active) | -30.3% (active) | 56.4% | 22.4% |  |
| O=c1c(-c2nc(-c3ccccc3)c(-c3ccccc3)[nH]2)coc2ccc(F)cc12 | 60.7% | 65.1% | 70.1% | 19% | 88.1% | 71.7% | 40% | 87.2% | 53% | 46.1% | 32.5% | 52% | 64% | 92.3% | 64% | 71.5% | 70.9% | 77.6% | 53.3% |  |
| Cc1ccc(C(=O)Nc2cc(-n3ccnc3C)cc(C(F)(F)F)c2)cc1C#Cc1cnc2cccnn12 | -26.1% (active) | -33.1% (active) | -7.58% (active) | 5.86% (active) | -31.5% (active) | -29.1% (active) | 11.3% | 6.68% (active) | -19.9% (active) | 18.6% | -3.69% (active) | -35.6% (active) | -37.5% (active) | -54.6% (active) | 25.7% | -60.9% (active) | -81.8% (active) | 3.43% (active) | -20% (active) |  |
